Inconclusive results are not listed. The source made the active and inactive calls. Calls come from the whole dose curve; as a rule, active = well fitted inhibition curve with a large enough effect; inconclusive = small, poorly fitted or top-dose-only effect; inactive = flat fitted curve, though single readings scatter.
How the values were obtained:
CRL-7250 = normal cell line; assay: Cytotoxic Profiling of Annotated Libraries Using Quantitative High-Throughput Screening (AID 1296008); conditions: Five cell lines viability, CellTiter-Glo ATP luminescence, 48-72 h; max response: stronger effect = lower value; for max response: % is set by controls: 0 for no effect and ±100 for the full control effect
Method in brief: (§1)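 Compounds were pin-transferred onto cells and incubated 48 or 72 hr at 37 degree Celsius, 95% humidity. CellTiter-Glo was added, plates sat 10 min at room temperature, then ATP-coupled luminescence was imaged as the viability read-out.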

HEK293 = assay: as above; conditions: Five cell lines viability, CellTiter-Glo ATP luminescence, 48-72 h; max response: stronger effect = lower value
Method in brief: as §1

HaCat [1] = assay: as above; conditions: Five cell lines viability, CellTiter-Glo ATP luminescence, 48-72 h; max response: stronger effect = lower value
Method in brief: as §1

KB-3-1 = assay: as above; conditions: Five cell lines viability, CellTiter-Glo ATP luminescence, 48-72 h; max response: stronger effect = lower value
Method in brief: as §1

NIH3T3 [2] = assay: as above; conditions: Five cell lines viability, CellTiter-Glo ATP luminescence, 48-72 h; max response: stronger effect = lower value
Method in brief: as §1

HACAT [3] = assay: qHTS assay to identify novel small-molecules to repurpose for Merkel cell carcinoma treatment (AID 1296009); conditions: MCC and control cell lines, CellTiter-Glo viability, 72 h; at 44.8 µM (top of the series) unless noted
Method in brief: (§2)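 Cells exposed to NPC (8-point) and MIPE (11-point) compound dilutions for 72 hr at 37 degree celsius; viability read by CellTiter-Glo luminescence, normalized to no-cell and DMSO in-plate controls.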

NIH3T3 [4] = assay: as above; conditions: MCC and control cell lines, CellTiter-Glo viability, 72 h; at 44.8 µM (top of the series) unless noted
Method in brief: as §2

HEK293T = assay: as above; conditions: MCC and control cell lines, CellTiter-Glo viability, 72 h; at 44.8 µM (top of the series) unless noted
Method in brief: as §2

Measured: max response
Note: nearly all actives have a fitted effect of over 60% in size.

OC[C@H]1O[C@@H](OCc2ccccc2)[C@H](O)[C@@H](O)[C@@H]1O
inactive: CRL-7250 0.468% | HEK293 -5.26% | HaCat [1] | KB-3-1 1.59% | NIH3T3 [2] | HACAT [3] | NIH3T3 [4]

C=C1C2(C)CC3C4(C)C=CC(=O)OC(C)(C)C4CCC3(C)C1(C(=O)OC)C(=O)C(C)(O)C2=O (configuration not stated)
inactive: CRL-7250 -7.15% | HEK293 -101% | HaCat [1] | KB-3-1 | NIH3T3 [2] | HACAT [3] inactive [at 17.4 µM] | NIH3T3 [4] inactive [at 17.4 µM]

CC[C@H]1OC(=O)[C@H](C)C(=O)[C@H](C)[C@@H](OC2O[C@H](C)C[C@H](N(C)C)[C@H]2O)[C@@H](C)C[C@@H](C)C(=O)/C=C/[C@]1(C)O (some centres not stated)
inactive: CRL-7250 -0.333% | HEK293 -11.3% | HaCat [1] | KB-3-1 7.73% | NIH3T3 [2] | HACAT [3] inactive [at 17.4 µM] | NIH3T3 [4] inactive [at 17.4 µM]

CCC(C)C(=O)OC[C@H]1O[C@H](O[C@H]2O[C@H](CO)[C@@H](O)[C@H](O)[C@H]2O)[C@H](O)[C@@H](O)[C@@H]1O (some centres not stated)
inactive: CRL-7250 | HEK293 0.11% | HaCat [1] | KB-3-1 6.74% | NIH3T3 [2] | HACAT [3] inactive [at 17.4 µM] | NIH3T3 [4] inactive [at 17.4 µM]

COCc1c(O)c(C(=O)O)c(C)c2c1OC(=O)c1c(C)cc(O)c(CO)c1O2
inactive: CRL-7250 0.001% | HEK293 -3.82% | HaCat [1] | KB-3-1 | NIH3T3 [2] | HACAT [3] | NIH3T3 [4]

COC(=O)C(CC1(O)c2ccccc2N2C(=O)C(CC(C)C)NC21)n1cnc2ccccc2c1=O (configuration not stated)
inactive: CRL-7250 | HEK293 -5.33% | HaCat [1] | KB-3-1 | NIH3T3 [2] | HACAT [3] inactive [at 17.4 µM] | NIH3T3 [4] inactive [at 17.4 µM]

CO[C@H]1c2cc(C(C)C)c(O)c(O)c2[C@@]23CCCC(C)(C)C2[C@@H]1OC3=O (some centres not stated)
inactive: CRL-7250 | HEK293 -7.48% | HaCat [1] | KB-3-1 | NIH3T3 [2] | HACAT [3] | NIH3T3 [4]

Cc1occc(=O)c1O[C@@H]1O[C@H](COC(=O)CC(C)(O)CC(=O)O)[C@@H](O)[C@H](O)[C@H]1O (some centres not stated)
inactive: CRL-7250 | HEK293 -5.53% | HaCat [1] | KB-3-1 | NIH3T3 [2] | HACAT [3] inactive [at 17.4 µM] | NIH3T3 [4] inactive [at 17.4 µM]

C[C@@H]1C[C@@H](O)[C@@]23CO[C@]2(CO)C[C@@H](O)CC3[C@@]12CC(c1ccoc1)OC2=O (some centres not stated)
inactive: CRL-7250 -3.28% | HEK293 0.731% | HaCat [1] | KB-3-1 | NIH3T3 [2] | HACAT [3] | NIH3T3 [4]

O=C(O)CCc1cccc(O)c1O[C@@H]1O[C@H](CO)[C@@H](O)[C@H](O)[C@H]1O
inactive: CRL-7250 3.73% | HEK293 -3.2% | HaCat [1] | KB-3-1 8.15% | NIH3T3 [2] | HACAT [3] | NIH3T3 [4]

CC/C=C\CC1C(CC(=O)O)CCC1OC1OC(CO)C(O)C(O)C1O (configuration not stated)
inactive: CRL-7250 | HEK293 0.263% | HaCat [1] | KB-3-1 8.15% | NIH3T3 [2] | HACAT [3] | NIH3T3 [4]

CCC1=C(C)C(=O)C(C)CC12C(=O)CCC2C(=O)O (configuration not stated)
inactive: CRL-7250 -4.23% | HEK293 -5.13% | HaCat [1] | KB-3-1 0.468% | NIH3T3 [2] | HACAT [3] | NIH3T3 [4]

CCC(C)/C=C(C)/C=C/C1=CC2=C(Cl)C(=O)C(C)(O)C(=O)C2(O)C(OC)O1 (configuration not stated)
inactive: CRL-7250 -11.8% | HEK293 -3.29% | HaCat [1] | KB-3-1 | NIH3T3 [2] | HACAT [3] inactive [at 17.4 µM] | NIH3T3 [4] inactive [at 17.4 µM]

C=C(C)C1CCC2(C(=O)OC3OC(COC4OC(CO)C(O)C(O)C4O)C(OC4OC(C)C(O)C(O)C4O)C(O)C3O)CCC3(C(=O)O)C(CCC4C5(C)CCC(=O)C(C)(C)C5CCC43C)C12 (configuration not stated)
inactive: CRL-7250 -1.47% | HEK293 -21.3% | HaCat [1] | KB-3-1 1.44% | NIH3T3 [2] | HACAT [3] inactive [at 9.27 µM] | NIH3T3 [4] inactive [at 9.27 µM]

O=C(O)/C=C/c1ccc(O[C@@H]2O[C@H](CO)[C@@H](O)[C@H](O)[C@H]2O)cc1
inactive: CRL-7250 | HEK293 -0.219% | HaCat [1] | KB-3-1 | NIH3T3 [2] | HACAT [3] | NIH3T3 [4]

O=C(O)C1(c2ccc(-c3ccc(Cl)c(Cl)c3)c(F)c2)CC1
inactive: CRL-7250 2.78% | HEK293 -11.7% | HaCat [1] | KB-3-1 -5.77% | NIH3T3 [2] | HACAT [3] | NIH3T3 [4]

COC(=O)/C=C/c1ccc(O[C@@H]2O[C@H](CO)[C@@H](O)[C@H](O)[C@H]2O)cc1
inactive: CRL-7250 -1.55% | HEK293 -5.47% | HaCat [1] | KB-3-1 2.42% | NIH3T3 [2] | HACAT [3] | NIH3T3 [4]

O=C(O)Cn1nnc(-c2ccc(CN(CCCCOc3ccc(CN4CCCC4)cc3)CCc3ccccc3)cc2)n1
inactive: CRL-7250 | HEK293 -0.898% | HaCat [1] | KB-3-1 9.81% | NIH3T3 [2] | HACAT [3] | NIH3T3 [4]

COc1cc(-c2ccc(O)cc2)c(OC)c(O)c1C1=CC(=O)OC1CC(=O)O (configuration not stated)
inactive: CRL-7250 2.67% | HEK293 1.87% | HaCat [1] | KB-3-1 -5.37% | NIH3T3 [2] | HACAT [3] | NIH3T3 [4]

C/C=C(\C)C(=O)OC[C@H]1O[C@H](O[C@H]2O[C@H](CO)[C@@H](O)[C@H](O)[C@H]2O[C@@H]2O[C@H](CO)[C@@H](O)[C@H](O)[C@H]2O)[C@H](O[C@@H]2O[C@H](CO)[C@@H](O)[C@H](O)[C@H]2O)[C@@H](O)[C@@H]1O
inactive: CRL-7250 0.965% | HEK293 -1.76% | HaCat [1] | KB-3-1 | NIH3T3 [2] | HACAT [3] inactive [at 17.4 µM] | NIH3T3 [4] inactive [at 17.4 µM]

CCC1OC(=O)C(C)CC(C)C(=O)/C(C)=C/C(C)C(=O)/C=C/C1(C)O (configuration not stated)
inactive: CRL-7250 | HEK293 -3.54% | HaCat [1] | KB-3-1 8.38% | NIH3T3 [2] | HACAT [3] | NIH3T3 [4]

CC(C)C1NC(=O)C2CCCN2C1=O (configuration not stated)
inactive: CRL-7250 | HEK293 0.78% | HaCat [1] | KB-3-1 | NIH3T3 [2] | HACAT [3] | NIH3T3 [4]

CC1(C)CC[C@]2(C(=O)O[C@@H]3O[C@H](CO)[C@@H](O)[C@H](O)[C@H]3O)CC[C@]3(C)C(=CCC4[C@@]5(C)CC[C@H](O[C@H]6O[C@H](CO)[C@@H](O)[C@H](O[C@@H]7O[C@H](CO)[C@@H](O)[C@H](O)[C@H]7O)[C@H]6O)C(C)(C)C5CC[C@]43C)[C@@H]2C1 (some centres not stated)
inactive: CRL-7250 -1.95% | HEK293 -4.45% | HaCat [1] | KB-3-1 4.79% | NIH3T3 [2] | HACAT [3] inactive [at 9.27 µM] | NIH3T3 [4] inactive [at 9.27 µM]

Nc1ncnc2c1ncn2[C@H]1O[C@@H](C(=O)N2CCN(CC(=O)Nc3cccc4c3CNC4=O)CC2)[C@H](O)[C@@H]1O
inactive: CRL-7250 | HEK293 1.78% | HaCat [1] | KB-3-1 | NIH3T3 [2] | HACAT [3] | NIH3T3 [4]

C=C1[C@@H]2CC[C@@]3(C)[C@H](c4ccoc4)OC(=O)C[C@]13O[C@H]1CC(=O)C(C)(C)[C@H](C(O)C(=O)OC)[C@]12C (some centres not stated)
inactive: CRL-7250 -0.794% | HEK293 -5.89% | HaCat [1] | KB-3-1 | NIH3T3 [2] | HACAT [3] inactive [at 17.4 µM] | NIH3T3 [4] inactive [at 17.4 µM]

CCCC1=CC2=C(CO1)C(=O)C(C)(O)C(OC(=O)c1c(C)cc(OC)cc1O)C2 (configuration not stated)
inactive: CRL-7250 -6.12% | HEK293 -3.53% | HaCat [1] | KB-3-1 | NIH3T3 [2] | HACAT [3] inactive [at 17.4 µM] | NIH3T3 [4] inactive [at 17.4 µM]

Cc1sc(C)c(C(=O)NC2(c3ccc(C(=O)O)cc3)CC2)c1Cc1ccc(C(F)(F)F)cc1
inactive: CRL-7250 -2.74% | HEK293 -5.46% | HaCat [1] | KB-3-1 8.32% | NIH3T3 [2] | HACAT [3] | NIH3T3 [4]

O=C1NC(=O)/C(=C/c2cccc(C(F)(F)F)c2)S1
inactive: CRL-7250 | HEK293 | HaCat [1] 3.45% | KB-3-1 -2.21% | NIH3T3 [2] 4.34% | HEK293T

CC(C)=C1C[C@@]2(C)C(=CC1=O)CC[C@@H](O)[C@@H]2C
inactive: CRL-7250 -13.6% | HEK293 | HaCat [1] -1.2% | KB-3-1 3.47% | NIH3T3 [2] -19.7% | HEK293T

C[C@@H]1C(=O)O[C@H]2[C@H]1CC[C@@]1(C)C(=O)C=C[C@@](C)(O)[C@H]21
inactive: CRL-7250 -5.99% | HEK293 | HaCat [1] -2.04% | KB-3-1 1.69% | NIH3T3 [2] 4.77% | HEK293T

COC(=O)C1C(O)CCC2CN3CCc4c([nH]c5ccccc45)C3CC21 (configuration not stated)
inactive: CRL-7250 2.68% | HEK293 | HaCat [1] -7.68% | KB-3-1 9.41% | NIH3T3 [2] -7.25% | HEK293T

O=C(Nc1ccccc1)Nc1ccc(-c2ccc(C(=O)C3CCCC3C(=O)O)cc2)cc1 (configuration not stated)
inactive: CRL-7250 -3.37% | HEK293 -9.05% | HaCat [1] | KB-3-1 | NIH3T3 [2] | HACAT [3] | NIH3T3 [4]

CC1CCC2C(C(=O)O)=CC3(O)CC(C)(C)CC123 (configuration not stated)
inactive: CRL-7250 2.87% | HEK293 | HaCat [1] 0.596% | KB-3-1 4.07% | NIH3T3 [2] 1.6% | HEK293T

CC1(C)OC(=O)CC(O)C2(C)C1CC(=O)C1(C)C2C(O)CC2(C)C(c3ccoc3)OC(=O)C3OC321 (configuration not stated)
inactive: CRL-7250 -14.5% | HEK293 | HaCat [1] -9.13% | KB-3-1 | NIH3T3 [2] -11.7% | HEK293T inactive [at 17.4 µM]
